Source: PubChem BioAssay (National Center for Advancing Translational Sciences (NCATS))
ALDH1A1 block: blocks purified human ALDH1A1 activity; Purified ALDH1A1, NADH fluorescence, propionaldehyde substrate; P00352; Potency, µM (top dose mostly 75.3 µM), for inactives: at the highest dose activity, negative = inhibition, actives largely listed as inhibitors; 220,000 compounds, 7.3% hits;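 also: potency is read from the fitted curve at half-maximal effect; plate controls were no enzyme wells and a reference inhibitor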
12-hLO inh: inhibitors of human 12-lipoxygenase (ALOX12) | Potency, µM (series often up to 57.1 µM), for the others: at the top dose activity change, negative = inhibition, actives largely listed as inhibitors | purified 12-hLO, xylenol orange hydroperoxide absorbance | 150,000 compounds, 0.12% hits | P18054; active = well fitted inhibition curve with a large enough effect; inconclusive = small, poorly fitted or top-dose-only effect; also: potency is read from the fitted curve at half-maximal effect; nearly all actives have a fitted effect of over 55% in size
Target sequence (P18054 whole entry, looked up): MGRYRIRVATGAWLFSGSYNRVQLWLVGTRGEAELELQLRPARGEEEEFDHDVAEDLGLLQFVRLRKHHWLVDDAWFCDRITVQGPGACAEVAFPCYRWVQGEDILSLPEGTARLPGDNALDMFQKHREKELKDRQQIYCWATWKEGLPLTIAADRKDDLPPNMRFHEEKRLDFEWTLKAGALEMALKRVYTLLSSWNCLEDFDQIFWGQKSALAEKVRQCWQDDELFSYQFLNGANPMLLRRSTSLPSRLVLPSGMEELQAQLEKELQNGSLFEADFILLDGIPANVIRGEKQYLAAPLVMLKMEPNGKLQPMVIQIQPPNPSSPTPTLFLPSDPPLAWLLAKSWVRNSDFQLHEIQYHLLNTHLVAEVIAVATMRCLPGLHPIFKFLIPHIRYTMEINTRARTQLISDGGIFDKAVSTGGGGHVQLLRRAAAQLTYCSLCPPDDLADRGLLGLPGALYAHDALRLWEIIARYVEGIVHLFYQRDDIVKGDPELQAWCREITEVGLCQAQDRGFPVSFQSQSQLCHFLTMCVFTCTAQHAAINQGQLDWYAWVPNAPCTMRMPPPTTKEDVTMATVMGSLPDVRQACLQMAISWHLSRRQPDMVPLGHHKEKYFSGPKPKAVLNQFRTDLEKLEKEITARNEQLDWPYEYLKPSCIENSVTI
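Hydroperoxide formation by human 12-lipoxygenase from 40 uM arachidonic acid was followed colorimetrically via ferric-xylenol orange complex, using the 573/405 nm absorbance ratio. Enzyme concentration was 150 nM, with 30 min reaction at room temperature.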
HPGD block: inhibitors of human 15-hydroxyprostaglandin dehydrogenase (HPGD); purified HPGD, NADH fluorescence kinetic, PGE2 substrate; 150,000 compounds, 4.3% hits; Potency, µM, without a hit: at the top dose activity change, negative = inhibition, most hits filed as inhibitors; P15428; AID 894; also: potency is read from the fitted curve at half-maximal effect
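20 nM HPGD preincubated 15 min at room temperature with compound in 50 mM Tris-HCl pH 8, 0.01% Tween 20. Started with 1 mM NAD+ and 30 uM prostaglandin E2; NADH fluorescence (360/450 nm) read 5 times over 30-s intervals, last minus first.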
PNC assembly inh: blocks assembly of the perinucleolar compartment; PC3M PTB-GFP, PNC prevalence imaging, 16 h; stronger effect = lower value; activity change (PNC), negative = inhibition, % at 10 µM; 140,000 compounds, 3.1% hits; AID 2417;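 active = readout at or below -70, meaning at least 70% loss of cells showing the perinucleolar compartment, a nuclear body marking cancer cells; inconclusive = readout between -30 and a set limit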;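 also: plate controls were DMSO wells for no effect and camptothecin positive control wells for full effect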
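PC3M cells stably expressing PTB-GFP, 750–1000 cells/well, treated 16 h at 37 °C with compound (23 nl of library stock), in duplicate. After paraformaldehyde fixation and Hoechst stain, imaged at 20x; PNC prevalence scored by image analysis.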
LMNA splice mod: changes lamin A minigene splicing in HeLa cells; Potency, µM (highest dose often 46.1 µM), for the others: at the highest dose ratio change, negative = inhibition, most hits filed as inhibitors; HeLa LMNA splicing GFP/RFP minigene ratio, 48 h; 200,000 compounds, 0.01% hits; active = well fitted inhibition curve with a large enough effect in the signal ratio, with a control signal flat, not every such curve was filed as active; inconclusive = small, poorly fitted or top-dose-only effect, or effect the other way, or a change in a side signal; the % refers to the signal ratio; also: potency is read from the fitted curve at half-maximal effect
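Read-out is the ratio of GFP to DsRed2 object intensity, acquired by 488 nm laser-scanning cytometry on HeLa lamin A-EGFP minigene reporter cells. Compound incubation 48 hrs at 37 °C in Opti-MEM with 2% FBS; DMSO 0.5% final.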
The depositor's hits bear a star; ? = inconclusive; . = no result shown; [ ] = dose if it differs, or a comment. This is a sample that favours compounds with a hit; in the whole collection about 10% have one here. Unless noted, calls follow the shape of the dose curve; as a rule, active = well fitted inhibition curve with a large enough effect (not every such curve was filed as active); inconclusive = small, poorly fitted or top-dose-only effect, or another doubt; inactive = no such curve, though single readings can be large or run the other way. Unless noted, % is scaled to controls: 0 for no effect and ±100 for the full control effect.

SMILES	ALDH1A1 block	12-hLO inh	HPGD block	PNC assembly inh	LMNA splice mod
O=C(NNC(=O)c1cccs1)Nc1cccc(Cl)c1	1%	3%	-14%	14	-1%
O=C1C2C3C=CC(CO)(O3)C2C(=O)N1c1ccc(-c2ccccc2)cc1 (configuration not stated)	0.13µM*	?	1.4µM*	?	-4%
COc1ccc(C(=O)C(CCC(CNC(C)(C)C)C(=O)c2ccc(OC)cc2)CNC(C)(C)C)cc1 (configuration not stated)	8.9µM*	-1%	-4%	-4	?
O=C(/C=C/Nc1ccccc1F)c1cccs1	?	0%	-11%	-1	-5%
CCCCN1C(=O)CC(C(=O)O)C1c1ccc(OC)cc1 (configuration not stated)	-5%	3%	-2%	5	-1%
O=C(/C=C/c1ccccc1)n1cnnc1SC/C=C/c1ccccc1	-24%	3%	14µM*	-16	-6%
O=C(N/N=C/c1cccs1)[C@H]1C[C@@H]1c1ccccc1	10%	1%	-5%	11	-2%
CCc1ccc(CNC(=O)C2COc3ccc(OC)cc3C2)cc1 (configuration not stated)	.	.	.	.	1%[46 µM]
Cn1c(N=NC(=O)c2ccccc2)c(O)c2ccccc21	?	-1%	-15%	-86*	?
CCOC(=O)c1cc(-c2ccc(OC)cc2)n(CCC(=O)NC2CCCCC2)c1C	.	.	.	.	10%[46 µM]
O=C(C[n+]1ccccc1)N1c2ccccc2Sc2ccccc21	3.2µM*	.	.	.	-22%[46 µM]
Cc1cccc(NC(=O)N2CCc3c(sc4c3CCCC4)C2c2ccc(F)cc2)c1 (configuration not stated)	.	.	.	.	2%[46 µM]
Cc1cc(=O)n2nc(N3CCCC(C(=O)N4CCN(c5ccccc5)CC4)C3)sc2n1 (configuration not stated)	-15%	-1%	-3%	-117*	3%
Cc1c(C(=O)N2CCC(C)CC2)c(S(=O)(=O)NCc2ccccc2)c(C)n1C	.	.	.	.	-2%[46 µM]
CC(=O)c1ccc(NC(=O)C2CCN(S(=O)(=O)c3ccc4c(c3)CCCN4C(=O)C3CCC3)CC2)cc1	.	.	.	.	9%[46 µM]
CCOC(=O)NC(=O)COC(=O)c1ccc(O)cc1	7%	.	.	.	3%[46 µM]
O=C(CCCCCn1c(=O)[nH]c2ccsc2c1=O)N1CCCCC1	-1%	2%	14µM*	-3	?
Cc1cc(Cl)ccc1OCCCC(=O)N1CCCc2ccccc21	-3%	-10%	-18%	-94*	?
COC(=O)c1ccc(-n2c(C)cc(C(=O)CCl)c2C)cc1	0.45µM*	.	.	.	?
COc1ccc(COC(=O)N/N=C2/C[C@@H](O)[C@@H](O)[C@@H]3[C@@H]4C(=O)N(Cc5ccc6c(c5)OCO6)C(=O)[C@H]4CC[C@@H]23)cc1	-10%[13.5 µM]	.	.	.	.
O=c1[nH]c(CN2CCCCC2)nc2ccccc12	-4%	-4%	-8%	7	6%
COc1ccc(Cc2n[nH]c(=S)n2C)cc1Br	-8%	.	.	.	.
C=CCNC(=S)NNC(=O)c1ccc(OCCCC)cc1	0%	-2%	-8%	-122*	?
O=[N+]([O-])c1ccc(O)c(/C=N/Nc2ccccc2Cl)c1	-7%	.	.	.	?
CCOc1ccc(NC(=O)c2cccnc2C(=O)O)cc1	22µM*	0%	-6%	17	2%
SMILES	ALDH1A1 block	12-hLO inh	HPGD block	PNC assembly inh	LMNA splice mod
O=C(O)c1ccc2c(c1)C(=O)N(Cc1ccccc1)C2=O	-11%	3%	14µM*	-24	2%
CN1CCc2c(n(CC(O)CN(CCO)CCO)c3ccccc23)C1=O (configuration not stated)	0%	.	.	.	-3%[46 µM]
Cc1c(-n2c(O)c(C3=c4ccccc4=NC3=O)sc2=S)c(=O)n(-c2ccccc2)n1C	7.9µM*	.	.	.	?
COc1cc2c(cc1OC)-c1cc(=Nc3c(C)cc(C)cc3C)n(C)c(=O)n1CC2	-2%	-4%	0%	.	?
O=C(CCCOc1ccc(Cl)cc1Cl)n1nnc2ccccc21	8%	-4%	8.9µM*	?	?
CN1C2CCC1/C(=C/c1cccn1C)C(=O)/C2=C\c1cccn1C	4%	1%	28µM*	17	-7%
CCC(C)C1/C=C\CCCC(=O)N1Cc1ccc(C)cc1 (configuration not stated)	-7%	-6%[0.00818 µM]	-10%	.	.
Cc1ccccc1N=Nc1c(C)[nH]n(-c2ccccc2)c1=O	4%	.	.	.	-5%[46 µM]
COc1ccc(CCNC(=O)c2ccc(-c3cccc([N+](=O)[O-])c3)o2)cc1OC	13µM*	.	.	.	.
CCCc1[nH]nc2c1C(c1ccc(O)cc1OCC)C(C#N)=C(N)O2 (configuration not stated)	18µM*	-7%	-5%	-3	2%
Cc1ccc(NC(=O)CN(C)C(=O)COc2c(Cl)cc(Cl)c3ccc(C)nc23)cc1	9%	-7%	-8%	-17	-9%
CC1=CCC2CC1C2(C)C (configuration not stated)	-16%	-4%	-1%	.	-22%
Cc1onc(-c2ccccc2Cl)c1C(=O)Nc1nnc(-c2cccc([N+](=O)[O-])c2)s1	?	-5%	-14%	-108*	?
CCOC(=O)c1ccccc1NC(=O)c1cccnc1	-8%	3%	-11%	?	-12%
CCOC(=O)C1(CCc2ccccc2)CCN(C(=O)c2ccoc2)CC1	25µM*	.	.	.	.
O=C1/C(=C/c2ccco2)CCc2ccccc21	28µM*	-9%	-7%	-17	-2%
CCOC(=O)c1c(C)oc2ccc(O)c(CN3CCCCC3)c12	-4%	9%	-13%	30	?
COc1ccc(C(=O)NC(=S)Nc2cc(C)ccn2)cc1[N+](=O)[O-]	0.32µM*	-1%	-9%	?	-7%
COc1c(C(=O)NNC(=O)c2ccccc2)csc1Br	4%	.	.	.	.
N#Cc1c(NC(=O)CSc2ncn(-c3ccccc3)n2)sc2c1CCCC2	?	-6%	-14%	?	?
Cc1cccc(C2=NN(c3ccccc3)[C@H](CO)[C@H]2C)c1	?	-5%[0.00818 µM]	?	.	.
O=C(CSc1ccc(Cl)cc1)NC1CCCC1	-4%	-7%	10µM*	19	8%
COC(=O)c1ccc(NC(=O)CN(C)Cc2cccc(F)c2)cc1	-9%	.	.	.	20%[46 µM]
N#CC(C#N)=Cc1ccc(OCC(=O)N2CCOCC2)cc1	8.9µM*	.	.	.	18%[46 µM]
CCn1ccc2cc(S(=O)(=O)N3CCC(C(=O)NCCc4ccc(C)cc4)CC3)ccc21	.	.	.	.	-5%[46 µM]
